Screening results as filed in PubChem.
DRD3 antagonist: blocks the human D3 dopamine receptor | P35462 | D3R cells, DiscoveRx beta-arrestin luminescence, antagonist mode; stronger effect = lower value | max response, negative = inhibition, % | hit rate 2.5% among 360,000; in the data active = max response below about -50%; inconclusive = no clear call, values can overlap the other calls; note: % is set by controls: 0 for no effect and ±100 for the full control effect
Target sequence (P35462 whole entry, looked up): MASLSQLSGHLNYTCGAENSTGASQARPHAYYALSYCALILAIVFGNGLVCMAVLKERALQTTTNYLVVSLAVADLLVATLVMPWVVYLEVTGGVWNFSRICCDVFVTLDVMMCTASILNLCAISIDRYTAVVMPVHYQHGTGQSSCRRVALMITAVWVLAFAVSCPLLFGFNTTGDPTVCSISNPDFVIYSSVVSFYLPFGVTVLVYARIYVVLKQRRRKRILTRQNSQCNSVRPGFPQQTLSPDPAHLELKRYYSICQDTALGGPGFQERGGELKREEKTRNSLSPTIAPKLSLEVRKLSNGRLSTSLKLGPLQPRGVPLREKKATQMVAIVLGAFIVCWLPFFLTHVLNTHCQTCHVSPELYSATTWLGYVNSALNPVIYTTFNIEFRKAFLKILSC
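Cells plated overnight at 1500 cells/well, then exposed to library compounds with dopamine controls for 90 minutes at 37 degrees C. DiscoveRx reagent added for 30–60 minutes at room temperature; luminescence read, quantitative HTS format.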
KB-V1 cytotox: KB-V1 MDR subline cytotoxicity | Potency, µM (top dose mostly 46.1 µM), actives largely listed as cytotoxic | KB-V1 MDR cells viability, CellTiter-Glo, 72 h | hit rate 3.4% among 400,000; note: potency is the fitted concentration of half-maximal effect; % is set by controls: 0 for no effect and ±100 for the full control effect; nearly all actives have a fitted effect of over 60% in size
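Compound-treated KB-V1 multidrug-resistant cells, 72 h, 37 degrees C; viability by CellTiter-Glo. Fitted qHTS curves give the values.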
KB-3-1 tox: KB-3-1 parental cell cytotoxicity; hit rate 1.4% among 400,000; AID 1347075; KB-3-1 viability, CellTiter-Glo ATP luminescence, 72 h; Potency, µM (top dose mostly 46.1 µM), most hits filed as cytotoxic; note: potency is the fitted concentration of half-maximal effect; % is set by controls: 0 for no effect and ±100 for the full control effect; nearly all actives have a fitted effect of over 60% in size
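72 h, 37 °C compound treatment of KB-3-1 parental cells; CellTiter-Glo added, 10 min, luminescence read. Data corrected against DMSO-only plates and normalized before curve fitting.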
SW480 rerep: induces DNA re-replication in SW480 colon adenocarcinoma cells | SW480 DNA re-replication, Hoechst DNA content imaging, 48 h | Potency, µM (doses to about 46.1 µM), for inactives: top-dose re-replication activation, usual class: activators | hit rate 1.8% among 340,000; note: potency is the fitted concentration of half-maximal effect; % of control where 0% means no effect; nearly all actives have a fitted effect of over 55% in size
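Compounds, transferred as 23 nL by pin tool, were incubated with cells for 48 hr; DNA content per nucleus was then quantified by Hoechst staining and fluorescence plate imaging.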
D3 ag: D3 dopamine receptor (human) agonism; D3R DiscoveRx beta-arrestin cells, luminescence, 90 min; max activation, %; hit rate 0.58% among 410,000; P35462; AID 652048; in the data active = max activation above about 30%; note: 0% is about no effect
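Cells at 1500/well, incubated overnight, then treated with pinned compounds (dopamine as control) for 90 min at 37 degrees C. DiscoveRx reagent added for 30 - 60 minutes at room temperature; luminescence read.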
MCF10A rereplic: induces DNA re-replication in MCF 10a normal breast cells; MCF 10A DNA re-replication, Hoechst nuclear intensity, 48 h; Potency, µM (doses to about 46.1 µM), inactives show at the top dose activity, positive = re-replication, hits mostly activators; hit rate 2.9% among 350,000; AID 624296; note: potency is the fitted concentration of half-maximal effect; % of control where 0% means no effect; nearly all actives have a fitted effect of over 50% in size
Numbers without * were called inactive; i = inactive; ? = inconclusive; . = no result given. In the library only some 8.9% were active in any assay of this set; here they are far more common. Unless noted, calls come from the whole dose curve; as a rule, active = well fitted curve in the direction sought with a large enough effect; inconclusive = small, poorly fitted or top-dose-only effect, or another doubt; inactive = no such curve, though single readings can be large; an effect the other way counts as inactive or inconclusive.

SMILES | DRD3 antagonist | KB-V1 cytotox | KB-3-1 tox | SW480 rerep | D3 ag | MCF10A rereplic
COc1ccc(S(=O)(=O)N(CC(=O)O)c2ccccn2)cc1 | 5 | i | i | 0% | -3 | 1%
Cc1cccc(/C=N/NC(=O)c2cc(C3CC3)nc3ccccc23)n1 | 4 | i | i | -5% | 3 | -1%
C/C(CC(=O)Nc1cccnc1)=N\NC(=O)c1ccc([N+](=O)[O-])c(Cl)c1 | 0 | i | i | 3% | 4 | 15%
CCOc1ccc(NC(=O)C2CCCN(S(=O)(=O)c3ccc(Br)s3)C2)cc1 (stereo not drawn) | . | i | i | . | 7 | .
CC1=C(C(=O)Nc2cccc(C)c2C)C2(CCCCC2)OC1=O | . | . | . | . | -3 | .
CCCC[n+]1ccn(-c2nc3ccccc3nc2[N-]S(=O)(=O)c2cccs2)c1 | 5 | i | i | 16µM* | 13 | ?
O=C1C(=Cc2ccccn2)CCc2ccccc21 | -67* | ? | ? | . | -15 | .
Cc1ccc(N(Cc2cc3cc(C)ccc3[nH]c2=O)S(=O)(=O)c2ccccc2)cc1 | -11 | ? | ? | 18µM* | -2 | ?
O=C(Cn1cc(COc2ccc(-n3cccc3)cc2)nn1)NS(=O)(=O)c1ccccc1C(F)(F)F | -29 | i | i | . | 6 | .
CCn1c(=NC(=O)c2ccc3c(c2)OCCO3)sc2c(C)ccc(OC)c21 | . | . | . | . | 7 | .
Cc1cccc2cc(/C=N/NC(=O)c3ccccc3O)c(Cl)nc12 | 76 | ? | i | . | 11 | 7.3µM*
CCCCN(C(=O)c1ccccc1F)c1c(N)n(CCC)c(=O)[nH]c1=O | 2 | i | i | -10% | 33* | -1%
CCOC(=O)c1cnc2ccc(Cl)cc2c1Nc1ccc(OCC)cc1 | . | i | i | . | 4 | .
COc1ccc(C(=O)Nc2ccc(N3CCCC3)cc2)cc1OC | 20 | i | ? | 4% | 7 | ?
C=CCSc1nnc(NC(=O)CCNC(=O)c2ccccc2Cl)s1 | -22 | i | i | . | -6 | .
COC(=O)[C@]12CCCCC=C1N(Cc1cccc3ccccc13)C(=O)[C@H](CC(=O)NCCC(C)C)C2 | -4 | 18µM* | ? | . | -7 | .
Cc1cccc(Cn2cnc3c(nnn3Cc3ccc(F)cc3)c2=O)c1 | 22 | i | i | -7% | 1 | -5%
CC(=O)N1CCc2c(sc3nc(SCC(C)C)n(-c4ccc(C)c(Cl)c4)c(=O)c23)C1 | . | i | i | . | 5 | .
O=C(NCCC1CCCCN1S(=O)(=O)c1ccc(F)cc1)C(=O)NCC1CCCO1 (stereo not drawn) | -26 | i | i | -3% | -7 | 10%
COc1ccc(S(=O)(=O)Nc2cccc(N(C)S(C)(=O)=O)c2)cc1Br | 20 | 15µM* | i | -2% | 15 | 1%
O=[N+]([O-])c1ccc(O)c(C=NN2CCCCC2)c1 | -76* | ? | i | . | -22 | .
Cc1onc(-c2ccccc2Cl)c1C(=O)N/N=C(\N)COc1ccc(Cl)cc1 | -21 | 15µM* | ? | -1% | 2 | 15%
CC1=C(C(=O)OC2CCCC2)C(c2cccc(Cl)c2Cl)CC(=O)N1 (stereo not drawn) | . | ? | i | . | 4 | .
Cc1cc(NC(=O)CCN2CCCCC2)ccc1Br | -22 | i | i | 2% | -18 | 0%
O=C(c1cc2ccccc2oc1=O)N(Cc1cccs1)Cc1cccs1 | 1 | i | i | 5% | 4 | ?
SMILES | DRD3 antagonist | KB-V1 cytotox | KB-3-1 tox | SW480 rerep | D3 ag | MCF10A rereplic
O=C(NCC(c1ccco1)N1CCCC1)c1cn(-c2ccccc2)nc1-c1ccc(F)cc1 (stereo not drawn) | -9 | i | i | ? | -25 | 21µM*
OC(COCC1COc2ccccc2O1)CN1CCN(c2ccccc2)CC1 (stereo not drawn) | -7 | ? | i | -2% | 33* | 7%
Cc1cc(S(=O)(=O)NCCc2csc(-c3cccc(F)c3)n2)ccc1F | . | i | ? | . | -17 | .
Cc1cc(NC(=O)c2ccc(NC(=O)c3cccs3)cc2)no1 | 13 | 15µM* | i | -7% | 2 | 1%
CC[C@H]1OC(=O)[C@H](C)[C@@H](O[C@H]2C[C@@](C)(OC)[C@@H](O)[C@H](C)O2)C(C)[C@@H](O[C@@H]2O[C@H](C)C[C@H](N(C)C)[C@@H]2O)[C@](C)(OC)C[C@@H](C)C(=O)[C@H](C)[C@@H](O)[C@]1(C)O (stereo partly drawn) | . | . | . | -1% | . | -2%
COc1cc2c(cc1OC)CN(C(=O)c1cc3ccccc3oc1=O)CC2 | 5 | 4.6µM* | ? | ? | 1 | ?
FC(F)Sc1ccc(NC(=S)NC(c2ccccc2)c2ccccc2)cc1 | 0 | ? | ? | ? | -7 | 3.7µM*
Cc1cn([C@H](C(=O)NCCCCCCCCCCC(=O)N2CCNCC2)[C@@H](C)O)nn1 | -64* | i | i | 19% | -17 | ?
CC(/C=C1\SC(=S)N(NC(=O)c2ccccc2C)C1=O)=C\c1ccccc1 | -1 | i | i | -15% | 2 | 10µM*
O=C(Cc1ccc(OCCc2ccccc2)cc1)NO | . | ? | i | . | . | .
Clc1ccc(C2Nc3ccccc3-n3cccc32)cc1 (stereo not drawn) | 8 | i | i | ? | 2 | 16µM*
CCc1ccc(C2=NN(c3ccc(S(N)(=O)=O)cc3)C(c3ccc(F)cc3)C2)cc1 (stereo not drawn) | 41 | ? | ? | 9.2µM* | 3 | ?
CC(C)(C)c1cc(C(=O)CCN2CCOCC2)cc(C(C)(C)C)c1O | -7 | ? | i | 15% | -22 | ?
O=C(NC(=S)N1CCN(c2nc(-c3ccccc3)cs2)CC1)c1cncc(Br)c1 | -10 | ? | ? | 16µM* | 1 | 21µM*
O=C1CC(=O)N(c2cccc(F)c2)N1 | -51* | ? | i | -5% | -12 | 2%
CS/C(N)=N/N=C/c1ccc2c(c1)OCO2 | 12 | i | i | -7% | 4 | 1%
CC(C)C1C(c2ccccc2)NC(c2ccccc2)CC1(O)c1ccc(F)cc1 (stereo not drawn) | 29 | i | i | ? | 0 | 16µM*
O=C(NCc1ccc2c(c1)OCO2)c1cc(-c2ccccc2)nn1CC1CC(c2cccnc2)=NO1 (stereo not drawn) | -13 | i | i | -8% | 3 | 16%
COc1ccc(C2N(c3cc(Cl)ccc3OC)C(=O)C3CCCN32)cc1 (stereo not drawn) | -7 | i | i | 2% | -11 | 8%
